This note sets out measurements from PubChem BioAssay (EPA / NIEHS).

The nature of assay [1]: ATG_PPRE_CIS: Attagene CIS-FACTORIAL HepG2 Assay for human Peroxisome Proliferator-activated Response Element (PPRE) (AID 2282958). The note with it: HepG2 PPRE cis-element reporter, Attagene transcription factor profiling; actives raise or lower the signal. Put shortly:
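HepG2, transient MRTU transfection (cis promoter elements, endogenous TFs). 24 h dosing. RNA → oligo(dT) RT → PCR → 6-FAM primer extension → HpaI digest → CE. Bidirectional fit vs DMSO.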

A short description of assay [2]: ATG_RORE_CIS: Attagene CIS-FACTORIAL HepG2 Assay for human RAR-related Orphan Receptor Element (RORE) (AID 2282959). The note with it: HepG2 Attagene cis-factorial RORE reporter, mRNA; actives raise or lower the signal. A digest of the protocol: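 Transient MRTU transfection of human HepG2 liver cells (FuGene 6); 24 h compound exposure; TriZol RNA, oligo(dT) RT, PCR, FAM labeling, HpaI cut, CE fragment analysis. DMSO = negative control/baseline.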

Assay [3] in a line: ATG_Sox_CIS: Attagene CIS-FACTORIAL HepG2 Assay for human SRY-box transcription factor (SOX) (AID 2282960). The note with it: HepG2 Attagene cis-factorial SOX reporter, mRNA; actives raise or lower the signal. A digest of the protocol:
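Endogenous factor activity in human liver HepG2 cells carrying transfected cis-regulated reporter units. RNA taken 24 h post-dose, reverse-transcribed, PCR-amplified and sized by capillary electrophoresis. Gain or loss of signal fitted relative to DMSO.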

Assay [4] addresses Transcription factor Sp1 (Homo sapiens) (UniProt P08047). As to the kind of experiment: ATG_Sp1_CIS: Attagene CIS-FACTORIAL HepG2 Assay for human Specificity Protein 1 (Sp1) (AID 2282961). The settings on record: HepG2 Sp1 cis-reporter transcription, actives raise or lower the signal. Put shortly:
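Transient MRTU-transfected HepG2, 24 h compound exposure. Total RNA → oligo(dT) RT → PCR of reporter → 6-FAM primer extension → HpaI digest → CE. Endpoint fitted both directions vs DMSO.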

The nature of assay [5]: ATG_SREBP_CIS: Attagene CIS-FACTORIAL HepG2 Assay for human Sterol Regulatory Element Binding (SREBP) (AID 2282962). The settings on record: HepG2 Attagene cis-factorial SREBP reporter, mRNA; actives raise or lower the signal. A digest of the protocol: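 Transfected HepG2 (cis-regulated reporter library, endogenous TFs) → compound 24 h → total RNA → oligo(dT) RT → reporter-specific PCR → FAM primer extension, HpaI cut → CE fluorescence. Fit bidirectional vs DMSO.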

Assay [6] addresses Signal transducer and activator of transcription 3 (Homo sapiens) (UniProt P40763). As to the kind of experiment: ATG_STAT3_CIS: Attagene CIS-FACTORIAL HepG2 Assay for human Signal Transducer and Activator of Transcription 3 (STAT3) (AID 2282963). The note with it: HepG2, Attagene cis-factorial STAT3 reporter transcription; actives raise or lower the signal. A digest of the protocol:
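After a 24 h compound incubation, total RNA from MRTU-transfected HepG2 cells was converted to cDNA and reporter sequences PCR-amplified, labelled and profiled by capillary electrophoresis. Gain and loss of signal were referenced to DMSO.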

Assay [7] is described as follows: ATG_TCF_b_cat_CIS: Attagene CIS-FACTORIAL HepG2 Assay for human T-Cell-Factor with beta-catenin (TCF/b-cat) (AID 2282965). The settings on record: HepG2 TCF/beta-catenin cis-reporter transcription, actives raise or lower the signal. A digest of the protocol: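 Endogenous transcription factor activity is captured through cis-promoter reporter constructs transiently introduced into human HepG2 liver cells. Induced reporter mRNA is measured after 24 h and fitted bidirectionally relative to DMSO.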

Assay [8] is described as follows: ATG_TAL_CIS: Attagene CIS-FACTORIAL HepG2 Assay for human TAL Basal Promoter (AID 2282966).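 Also: background control endpoint measuring basal TAL promoter reporter mRNA not a specific factor.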 The settings on record: HepG2 Attagene cis-factorial TAL promoter reporter; actives raise or lower the signal. A digest of the protocol:
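HepG2 cells transiently transfected with multiplexed cis-promoter reporter units, dosed 24 h. Reporter mRNA quantified by RT-PCR, 6-FAM labelling, HpaI digestion and capillary electrophoresis; TAL basal promoter serves as background control, fitted bidirectionally versus DMSO.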

The nature of assay [9]: ATG_TGFb_CIS: Attagene CIS-FACTORIAL HepG2 Assay for human Transforming Growth Factor (TGF) (AID 2282967). The settings on record: HepG2 Attagene CIS TGFb reporter, mRNA transcription; actives raise or lower the signal. A digest of the protocol:
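Transcript-level reporter readout: HepG2 transfectants, 24 h exposure, RNA to cDNA, reporter-specific PCR, fluorescent primer extension, capillary sizing against ROX standards. Gain- or loss-of-signal relative to DMSO.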

Assay [10] concerns the target Estrogen receptor (Homo sapiens) (UniProt P03372). In words: ATG_ERa_TRANS: Attagene TRANS-FACTORIAL HepG2 Assay for human Estrogen Receptor alpha (ERa) (AID 2282970; active = hit-call score of the fitted dose curve at least 0.9, where 1 is the maximum). The note with it: HepG2 Attagene TRANS ERa GAL4 reporter, mRNA. A digest of the protocol: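 HepG2 cells transiently transfected with multiplexed GAL4-UAS reporter units read out chimeric NR-Gal4 activity. After 24 h compound exposure, reporter mRNA was quantified by RT-PCR, 6-FAM labeling, HpaI digestion and capillary electrophoresis, relative to DMSO.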

In assay [11] the target is X-box-binding protein 1 (Homo sapiens) (UniProt P17861). In words: ATG_Xbp1_CIS: Attagene CIS-FACTORIAL HepG2 Assay for human X-box Binding Protein 1 (XBP1) (AID 2282972). The note with it: HepG2 XBP1 cis-element reporter, Attagene multiplex; actives raise or lower the signal. Put shortly: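 HepG2, transient MRTU transfection (cis-promoter driven), 24 h compound exposure. Total RNA → oligo(dT) RT → PCR → 6-FAM labeling → HpaI cut → CE. Bidirectional fit vs DMSO.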
Chain of X-box-binding protein 1 (Homo sapiens) (P17861 whole entry, looked up): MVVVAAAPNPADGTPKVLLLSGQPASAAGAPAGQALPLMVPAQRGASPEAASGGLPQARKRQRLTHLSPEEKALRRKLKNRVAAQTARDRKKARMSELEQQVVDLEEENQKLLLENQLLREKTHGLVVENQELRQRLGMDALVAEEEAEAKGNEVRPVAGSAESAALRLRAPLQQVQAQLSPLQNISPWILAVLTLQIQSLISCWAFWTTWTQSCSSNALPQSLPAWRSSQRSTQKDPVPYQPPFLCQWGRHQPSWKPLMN

Assay [12] in a line: ATG_M_19_TRANS: Attagene TRANS-FACTORIAL HepG2 Assay for M19 Transcription Factor (Internal Marker) (AID 2282974; active = hit-call score of the fitted dose curve at least 0.9, where 1 is the maximum). The note with it: HepG2 Attagene TRANS-FACTORIAL M19 internal marker reporter. Put shortly:
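Fluorescence of 6-FAM-labelled reporter cDNA fragments, separated by capillary electrophoresis, served as the readout. These derived from HepG2 cells carrying transfected GAL4-UAS reporter units after 24 h dosing, with DMSO as negative control.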

Assay [13] can be described thus: ATG_TA_CIS: Attagene CIS-FACTORIAL HepG2 Assay for human TA Basal Promoter (AID 2282964). The settings on record: HepG2 Attagene CIS-factorial TA basal promoter reporter; actives raise or lower the signal. Put shortly: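 Multiplexed mRNA reporter assay, HepG2, 24 h. Reporter cDNA amplified, 6-FAM primer-extended, HpaI-cut, CE-sized; DMSO = negative control and baseline.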

The nature of assay [14]: ATG_VDRE_CIS: Attagene CIS-FACTORIAL HepG2 Assay for human Vitamin D Receptor Element (VDRE) (AID 2282968). The note with it: HepG2 VDRE cis-reporter transcription, actives raise or lower the signal. Put shortly:
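In transiently transfected HepG2 liver cells, gain or loss of reporter mRNA after 24 h exposure is scored relative to DMSO, using fluorescence detection by capillary electrophoresis of RT-PCR products.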

Assay [15] is described as follows: ATG_GAL4_TRANS: Attagene TRANS-FACTORIAL HepG2 Assay for GAL4 (Internal Marker) (AID 2282976; active = hit-call score of the fitted dose curve at least 0.9, where 1 is the maximum). The settings on record: HepG2 Attagene TRANS GAL4 internal marker reporter. Put shortly: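 Background-control readout: GAL4-UAS reporter transcript in transiently transfected HepG2 cells after 24 h compound exposure. Measured by RT-PCR, 6-FAM primer extension, HpaI digest and capillary electrophoresis; gain-of-signal fit versus DMSO.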

Assay [16] has as its target Nuclear receptor subfamily 1 group I member 3 (Homo sapiens) (UniProt Q14994). As to the kind of experiment: ATG_CAR_TRANS: Attagene TRANS-FACTORIAL HepG2 Assay for human Constitutive Androstane Receptor (CAR) (AID 2282969; active = hit-call score of the fitted dose curve at least 0.9, where 1 is the maximum;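 also: activators raise reporter mRNA above DMSO so AC50 marks induction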). The settings on record: HepG2 Attagene TRANS-FACTORIAL CAR reporter. Put shortly: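 Readout is reporter mRNA induction, quantified by fluorescent primer extension and capillary electrophoresis after RT-PCR. Cells were HepG2 transiently carrying chimeric NR-Gal4 constructs with GAL4-UAS reporters, treated for 24 h; activity scored upward from DMSO.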

The target in assay [17] is Bile acid receptor (Homo sapiens) (UniProt Q96RI1). In words: ATG_FXR_TRANS: Attagene TRANS-FACTORIAL HepG2 Assay for Farnesoid X Receptor (FXR) (AID 2282979; active = hit-call score of the fitted dose curve at least 0.9, where 1 is the maximum;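 also: hits raise reporter mRNA above DMSO so AC50 marks FXR activation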). The note with it: HepG2 Attagene TRANS FXR-GAL4 reporter transcription. Put shortly:
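HepG2 cells were transiently transfected with GAL4-UAS reporters driven by chimeric NR-Gal4 proteins and dosed for 24 h. Reporter mRNA was quantified by RT-PCR, fluorescent labelling, HpaI digestion and capillary electrophoresis, with gain of signal scored versus DMSO.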

In assay [18] the target is Glucocorticoid receptor (Homo sapiens) (UniProt P04150). In words: ATG_GR_TRANS: Attagene TRANS-FACTORIAL HepG2 Assay for human Glucocorticoid Receptor (GR) (AID 2282978; active = hit-call score of the fitted dose curve at least 0.9, where 1 is the maximum;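 also: activators score as hits since higher reporter transcript over DMSO is fitted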). The settings on record: HepG2 Attagene TRANS GR reporter, mRNA transcription. A digest of the protocol: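 Fluorescent capillary-electrophoresis quantitation of reporter mRNA is the readout, taken 24 h after dosing human HepG2 cells carrying transiently transfected GAL4-UAS reporter units activated by chimeric NR-GAL4 fusions; activity scored as induction over DMSO.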
Chain of Glucocorticoid receptor (Homo sapiens) (P04150 whole entry, looked up, the tested form may be a part): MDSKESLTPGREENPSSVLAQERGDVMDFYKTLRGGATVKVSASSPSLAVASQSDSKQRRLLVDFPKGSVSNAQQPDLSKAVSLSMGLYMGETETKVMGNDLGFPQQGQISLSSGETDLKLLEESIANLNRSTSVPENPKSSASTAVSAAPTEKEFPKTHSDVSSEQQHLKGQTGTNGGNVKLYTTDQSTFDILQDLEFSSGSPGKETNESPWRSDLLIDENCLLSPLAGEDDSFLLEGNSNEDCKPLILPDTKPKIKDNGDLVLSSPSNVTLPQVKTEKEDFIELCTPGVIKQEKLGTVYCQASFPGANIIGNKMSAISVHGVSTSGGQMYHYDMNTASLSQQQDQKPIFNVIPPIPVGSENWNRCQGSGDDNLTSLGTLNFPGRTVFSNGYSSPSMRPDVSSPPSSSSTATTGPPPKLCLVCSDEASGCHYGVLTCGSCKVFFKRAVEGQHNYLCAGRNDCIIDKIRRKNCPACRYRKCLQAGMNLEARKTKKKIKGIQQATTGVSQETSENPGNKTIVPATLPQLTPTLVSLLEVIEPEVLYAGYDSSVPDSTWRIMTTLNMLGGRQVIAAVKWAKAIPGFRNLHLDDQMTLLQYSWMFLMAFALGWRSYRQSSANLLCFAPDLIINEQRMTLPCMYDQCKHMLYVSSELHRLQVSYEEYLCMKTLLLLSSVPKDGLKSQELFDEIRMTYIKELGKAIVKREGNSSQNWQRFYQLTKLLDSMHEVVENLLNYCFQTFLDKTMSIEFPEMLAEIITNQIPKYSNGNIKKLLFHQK

In assay [19] the target is Steroid hormone receptor ERR1 (Homo sapiens) (UniProt P11474). As to the kind of experiment: ATG_ERRa_TRANS: Attagene TRANS-FACTORIAL HepG2 Assay for human Estrogen-Related Receptor alpha (ERRa) (AID 2282971; active = hit-call score of the fitted dose curve at least 0.9, where 1 is the maximum). The note with it: HepG2 Attagene TRANS reporter, ERRa transactivation. A digest of the protocol: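 HepG2 cells transiently transfected with GAL4-UAS reporter units and chimeric NR-Gal4 constructs; after 24 hour compound incubation, reporter mRNA quantified by RT-PCR, fluorescent labelling and capillary electrophoresis, gain of signal versus DMSO.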
Chain of Steroid hormone receptor ERR1 (Homo sapiens) (P11474 whole entry, looked up, the tested form may be a part): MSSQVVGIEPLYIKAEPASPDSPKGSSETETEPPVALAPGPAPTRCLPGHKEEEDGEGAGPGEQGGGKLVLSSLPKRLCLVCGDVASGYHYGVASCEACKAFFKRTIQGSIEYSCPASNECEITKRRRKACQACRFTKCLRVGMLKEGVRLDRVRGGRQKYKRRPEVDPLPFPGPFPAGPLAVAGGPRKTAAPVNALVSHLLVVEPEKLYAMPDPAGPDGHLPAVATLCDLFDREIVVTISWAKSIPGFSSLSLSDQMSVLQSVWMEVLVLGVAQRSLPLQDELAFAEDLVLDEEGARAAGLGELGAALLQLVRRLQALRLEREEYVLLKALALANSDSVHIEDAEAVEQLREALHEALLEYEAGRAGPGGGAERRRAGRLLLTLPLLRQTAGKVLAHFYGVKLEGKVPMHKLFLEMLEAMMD

Assay [20] has as its target Estrogen-related receptor gamma (Homo sapiens) (UniProt P62508). In words: ATG_ERRg_TRANS: Attagene TRANS-FACTORIAL HepG2 Assay for human Estrogen-Related Receptor gamma (ERRg) (AID 2282977; active = hit-call score of the fitted dose curve at least 0.9, where 1 is the maximum;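 also: hits increase reporter signal over DMSO so potencies reflect activators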). The settings on record: HepG2 Attagene TRANS reporter, ERRg transactivation. Put shortly: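 HepG2 cells transiently transfected with multiplexed GAL4-UAS reporter units and chimeric NR-Gal4 constructs were exposed to test chemicals for 24 h. Reporter mRNA was measured by RT-PCR, 6-FAM primer extension, HpaI digestion and capillary electrophoresis; gain-of-signal versus DMSO.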

Records with an inconclusive call do not appear. Calls of active or inactive are those of the source. The calls were made as follows, unless noted: active = hit-call score of the fitted dose curve at least 0.9, where 1 is the maximum; inactive = score below 0.9.

Broadly, the AC50 is the concentration giving half of the maximal activity seen.

Chain of Signal transducer and activator of transcription 3 (Homo sapiens) (P40763 whole entry, looked up): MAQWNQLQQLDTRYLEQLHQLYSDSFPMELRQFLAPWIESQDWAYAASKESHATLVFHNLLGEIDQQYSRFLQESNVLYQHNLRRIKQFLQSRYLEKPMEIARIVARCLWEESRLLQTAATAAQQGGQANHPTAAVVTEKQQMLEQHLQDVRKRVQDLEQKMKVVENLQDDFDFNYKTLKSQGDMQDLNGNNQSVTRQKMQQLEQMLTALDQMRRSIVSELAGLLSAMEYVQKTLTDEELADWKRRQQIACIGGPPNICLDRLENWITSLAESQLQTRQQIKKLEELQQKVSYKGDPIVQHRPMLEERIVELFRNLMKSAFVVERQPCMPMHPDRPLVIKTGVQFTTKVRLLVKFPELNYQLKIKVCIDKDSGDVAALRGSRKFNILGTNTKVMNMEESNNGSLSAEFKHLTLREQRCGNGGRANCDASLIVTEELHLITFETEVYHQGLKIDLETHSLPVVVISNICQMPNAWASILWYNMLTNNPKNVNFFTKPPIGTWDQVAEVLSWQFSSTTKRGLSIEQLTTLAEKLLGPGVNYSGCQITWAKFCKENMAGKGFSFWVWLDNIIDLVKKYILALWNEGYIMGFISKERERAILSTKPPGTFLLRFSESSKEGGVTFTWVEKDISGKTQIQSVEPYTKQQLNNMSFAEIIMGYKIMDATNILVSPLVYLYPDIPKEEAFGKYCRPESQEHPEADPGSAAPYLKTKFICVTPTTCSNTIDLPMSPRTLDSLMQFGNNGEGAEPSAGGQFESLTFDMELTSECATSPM
Chain of Estrogen receptor (Homo sapiens) (P03372 whole entry, looked up, the tested form may be a part): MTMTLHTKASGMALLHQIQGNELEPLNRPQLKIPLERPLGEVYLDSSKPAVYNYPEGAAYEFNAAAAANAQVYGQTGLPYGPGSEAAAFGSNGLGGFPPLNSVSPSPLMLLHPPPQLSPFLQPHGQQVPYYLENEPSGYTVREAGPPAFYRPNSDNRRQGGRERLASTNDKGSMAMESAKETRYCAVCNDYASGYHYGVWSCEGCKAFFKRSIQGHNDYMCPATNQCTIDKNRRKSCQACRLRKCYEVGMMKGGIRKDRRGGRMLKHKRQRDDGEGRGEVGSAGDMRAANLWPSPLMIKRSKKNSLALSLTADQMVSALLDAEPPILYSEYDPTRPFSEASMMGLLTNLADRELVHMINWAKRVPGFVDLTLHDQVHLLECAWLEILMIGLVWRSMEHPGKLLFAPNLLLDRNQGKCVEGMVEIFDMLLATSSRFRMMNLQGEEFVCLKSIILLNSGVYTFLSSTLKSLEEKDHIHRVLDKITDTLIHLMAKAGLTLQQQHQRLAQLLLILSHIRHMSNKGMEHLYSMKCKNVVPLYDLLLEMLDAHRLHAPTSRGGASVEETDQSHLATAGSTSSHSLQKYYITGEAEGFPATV
Chain of Nuclear receptor subfamily 1 group I member 3 (Homo sapiens) (Q14994 whole entry, looked up, the tested form may be a part): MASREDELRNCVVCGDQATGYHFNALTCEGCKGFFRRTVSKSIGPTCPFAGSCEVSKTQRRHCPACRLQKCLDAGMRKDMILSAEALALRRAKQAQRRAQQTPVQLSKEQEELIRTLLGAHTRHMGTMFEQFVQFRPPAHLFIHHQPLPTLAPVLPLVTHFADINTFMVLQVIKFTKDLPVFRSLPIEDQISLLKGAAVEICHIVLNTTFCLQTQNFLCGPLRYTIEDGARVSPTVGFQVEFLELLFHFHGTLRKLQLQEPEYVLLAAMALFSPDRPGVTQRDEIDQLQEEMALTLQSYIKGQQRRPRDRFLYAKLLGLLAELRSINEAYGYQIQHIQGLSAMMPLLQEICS
Chain of Transcription factor Sp1 (Homo sapiens) (P08047 whole entry, looked up): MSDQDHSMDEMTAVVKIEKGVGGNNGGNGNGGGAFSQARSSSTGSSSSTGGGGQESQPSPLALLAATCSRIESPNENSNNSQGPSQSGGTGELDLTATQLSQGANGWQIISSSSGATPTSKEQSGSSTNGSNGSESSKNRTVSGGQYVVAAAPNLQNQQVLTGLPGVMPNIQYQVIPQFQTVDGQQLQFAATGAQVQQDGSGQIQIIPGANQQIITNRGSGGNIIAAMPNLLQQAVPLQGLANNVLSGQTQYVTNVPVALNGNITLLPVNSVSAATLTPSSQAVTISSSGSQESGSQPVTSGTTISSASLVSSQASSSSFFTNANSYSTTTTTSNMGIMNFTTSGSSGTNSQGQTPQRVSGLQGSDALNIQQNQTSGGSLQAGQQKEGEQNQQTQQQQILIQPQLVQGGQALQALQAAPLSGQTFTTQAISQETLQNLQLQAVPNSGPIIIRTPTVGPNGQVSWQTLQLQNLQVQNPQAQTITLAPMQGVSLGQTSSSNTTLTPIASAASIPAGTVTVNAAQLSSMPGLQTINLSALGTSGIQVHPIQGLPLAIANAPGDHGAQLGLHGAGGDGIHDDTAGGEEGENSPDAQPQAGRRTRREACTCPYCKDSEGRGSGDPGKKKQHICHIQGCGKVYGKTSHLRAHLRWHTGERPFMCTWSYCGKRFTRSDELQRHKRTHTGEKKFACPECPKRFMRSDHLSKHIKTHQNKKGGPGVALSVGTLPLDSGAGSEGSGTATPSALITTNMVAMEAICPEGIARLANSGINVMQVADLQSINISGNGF
Chain of Bile acid receptor (Homo sapiens) (Q96RI1 whole entry, looked up, the tested form may be a part): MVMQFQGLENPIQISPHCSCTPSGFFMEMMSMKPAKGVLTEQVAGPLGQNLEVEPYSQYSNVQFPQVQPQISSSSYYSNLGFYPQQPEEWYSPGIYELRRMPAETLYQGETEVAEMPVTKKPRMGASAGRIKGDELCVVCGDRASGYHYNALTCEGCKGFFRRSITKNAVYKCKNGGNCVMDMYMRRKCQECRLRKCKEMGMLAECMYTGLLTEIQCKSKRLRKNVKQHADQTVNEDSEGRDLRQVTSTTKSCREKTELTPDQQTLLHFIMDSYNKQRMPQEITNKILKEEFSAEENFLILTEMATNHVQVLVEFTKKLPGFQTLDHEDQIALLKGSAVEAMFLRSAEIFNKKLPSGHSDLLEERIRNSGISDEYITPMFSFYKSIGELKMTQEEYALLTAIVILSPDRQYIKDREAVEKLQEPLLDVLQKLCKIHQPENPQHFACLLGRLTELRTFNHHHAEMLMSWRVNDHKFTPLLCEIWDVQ
Chain of Estrogen-related receptor gamma (Homo sapiens) (P62508 whole entry, looked up, the tested form may be a part): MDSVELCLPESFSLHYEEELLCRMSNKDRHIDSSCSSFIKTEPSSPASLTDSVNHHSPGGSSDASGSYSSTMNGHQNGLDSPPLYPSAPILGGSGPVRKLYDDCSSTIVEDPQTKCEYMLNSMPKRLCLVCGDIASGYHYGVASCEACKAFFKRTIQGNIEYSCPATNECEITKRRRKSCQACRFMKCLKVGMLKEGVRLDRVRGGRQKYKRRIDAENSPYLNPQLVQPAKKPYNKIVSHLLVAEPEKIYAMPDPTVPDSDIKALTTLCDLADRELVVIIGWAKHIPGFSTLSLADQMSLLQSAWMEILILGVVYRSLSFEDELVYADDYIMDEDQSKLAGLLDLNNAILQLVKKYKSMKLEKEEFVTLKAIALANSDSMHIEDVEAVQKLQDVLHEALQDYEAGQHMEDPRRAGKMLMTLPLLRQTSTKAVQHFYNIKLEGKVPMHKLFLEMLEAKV

Turning to `Nc1cccc2ccccc12`, the compound was called inactive in [1], in assay [2], in [3], in [4], in assay [6] and in assay [7]. The compound was classed as inactive in assay [8], in assay [9], in assay [10], in assay [11] and in assay [12]. Moreover, the AC50 in [5] was 170 µM (active).
With `O=P(O)(O)CN(CP(=O)(O)O)CP(=O)(O)O`, the result in assay [1], in assay [2], in assay [3], in [4], in assay [5] and in assay [13] was inactive. In addition, the compound was called inactive in assay [7], in assay [8], in [9], in assay [14], in assay [10] and in assay [11]. Besides, the outcome in assay [12] and in assay [15] was inactive.
On to `ClCc1cccnc1`, for which the result in [1], in assay [2], in assay [3], in assay [5], in assay [6] and in assay [7] was inactive. Moreover, the call in [16], in assay [10], in [12] and in assay [17] was inactive. For the same compound, the AC50 was 30.8 µM (active) in assay [4], 63.2 µM (active) in [9], 48.3 µM (active) in assay [14] and 58.1 µM (active) in assay [11].
With `N#CCc1ccc(Cl)cc1`, the compound was classed as inactive in assay [1], in [2], in [4], in assay [5], in [6] and in [13]. Moreover, the compound was called inactive in assay [7], in assay [9], in assay [14], in assay [10], in [11] and in [15]. Besides, the result in assay [18] was inactive.
Consider `CCC(C)c1cccc(C(C)CC)c1O` (stereo unspecified), for which the call in assay [1], in assay [2], in [4], in [5], in assay [6] and in [13] was inactive. The compound was called inactive in [7], in [8], in [9], in assay [14], in assay [11] and in assay [17]. Besides, the AC50 in [10] is 24.4 µM (active).
Regarding `O=CC=O`, the compound was classed as inactive in assay [1], in assay [2], in assay [4], in assay [5], in assay [6] and in assay [13]. For the same compound, the outcome in [7], in assay [8], in [9], in assay [10] and in [11] was inactive.
As for `Cc1ccc2ccccc2c1C`, the compound was classed as inactive in [1], in assay [2], in assay [4], in assay [5], in [6] and in assay [7]. The compound was classed as inactive in [8], in [9], in assay [16], in [10], in [11] and in assay [12].
With `COP(=O)(OC)OC`, the outcome in assay [1], in assay [2], in assay [4], in [5], in [6] and in [7] was inactive. The outcome in assay [8], in assay [9], in [14], in assay [16], in assay [10] and in assay [19] was inactive. The result in [11] and in [20] was inactive.
In the case of `Cn1sc(Cl)cc1=O`, in assay [1], the AC50 is 100 µM (active). Moreover, the result in [2], in assay [4], in assay [5], in assay [6], in assay [13] and in assay [7] was inactive. The compound was classed as inactive in [8], in assay [9], in assay [14], in assay [10], in assay [11] and in assay [15].
